Laboratory results taken from PubChem BioAssay AID686978 (National Center for Advancing Translational Sciences (NCATS), 2013).
Where “and” joins values, the source holds several entries; their conditions need not be identical. Equal entries are not always repeated. Among all 420,000 compounds or so, about 64,000 (15%) were called active. Entries that show only a call come without a potency. About 27% were inconclusive and are not listed. Calls follow the shape of the dose curve; as a rule, active = well fitted inhibition curve with a large enough effect; inconclusive = small, poorly fitted or top-dose-only effect; inactive = flat fitted curve, though single readings scatter. Only a selection was taken, and actives are over-represented in it overall.

Test: qHTS for Inhibitors of human tyrosyl-DNA phosphodiesterase 1 (TDP1): qHTS in cells in absence of CPT; also: nearly all actives have a fitted effect of over 55% in size
Conditions: DT40 Tdp1-/- hTDP1 cells, no CPT, ATP luminescence, 48 h; series mostly up to 46.2 µM
Method in brief: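 Chicken DT40 Tdp1-/- cells complemented with human TDP1, screened without camptothecin (DMSO vehicle only), 400 cells/well. Compounds pin-transferred, cells incubated at 37 °C for at least 48 hr. Growth read as ATP-dependent luminescence (CellTiter-Glo, 30 min at RT).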
Potency is read from the fitted curve at half-maximal effect.

| Structure (SMILES) | Potency | activity change, negative = growth inhibition |
| --- | --- | --- |
| CCOC(=O)C1(c2ccccc2)CCN(CC(O)c2ccc(NC(C)=O)cc2)CC1 (centres undefined) | inactive |  |
| COc1ccc2cc1Oc1ccc(cc1)C[C@H]1c3cc(c(OC)cc3CCN1C)Oc1c(O)c(OC)cc3c1[C@H](C2)N(C)CC3 | 8.2 µM (active) |  |
| COC(=O)C(c1ccccc1)N1CCCCCC1 (centres undefined) | inactive |  |
| CC(=O)c1c(O)c(C)c(O)c(Cc2c(O)c3c(c(C(=O)/C=C/c4ccccc4)c2O)OC(C)(C)C=C3)c1O | 8.91 µM (active) and 19.8 µM (active) and 13.3 µM (active) |  |
| NC(=O)Nc1cccc(C(F)(F)F)c1 | inactive |  |
| CCn1cc2nc(SCc3ccccc3Cl)n(CCc3ccccc3)c(=O)c2n1 | 20.6 µM (active) |  |
| O=C(Cc1ccc(Cl)cc1)NCCN1CCN(C(=O)Cc2ccc(Cl)cc2)CC1 | inactive |  |
| O=C(Nc1cccc(OC(=O)N2CCCCC2)c1)N1CCOCC1 | 5.8 µM (active) |  |
| CC(C)c1ccc(OCC(=O)N2CCN(C)CC2)c(Br)c1 | inactive |  |
| CC[N+]1(C)CCCC(OC(=O)C(O)(c2ccccc2)c2ccccc2)C1 (centres undefined) | inactive |  |
| Cc1ncsc1CCCl | inactive |  |
| COC1=CC=C2[C@H]3Cc4ccc(OC)c5c4[C@@]2(CCN3C)C1O5 (some centres undefined) | inactive |  |
| Oc1ccc2c3c1OC1[C@H](O)CC[C@@]4(O)[C@@H](C2)N(CC2CC2)CC[C@]314 (some centres undefined) | inactive |  |
| CCOCCCNC(=O)c1c(NC(=O)c2nc(SC)ncc2Cl)sc2c1CCCC2 | 11.6 µM (active) |  |
| CCN(Cc1ccccc1)S(=O)(=O)c1ccc2c(c1)CCCN2C(C)=O | 18.4 µM (active) |  |
| Cc1cc(OCc2cc(C(=O)O)oc2C)c2c3c(c(=O)oc2c1)CCCC3 | inactive |  |
| C[C@@]1([C@@H](NP(=O)(c2ccccc2)c2ccccc2)c2ccccc2)C[C@H]1CCO | 18.4 µM (active) |  |
| CC(C)(C)[C@]1(O)C[C@@H]2OC(=O)C[C@@]23C(=O)O[C@@H]2OC(=O)[C@H](O)[C@]213 | inactive |  |
| CN1CCN(Cc2ccccc2C(F)(F)F)CC1 | inactive |  |
| C[N+]1(C)CCOC(O)(c2ccc(-c3ccc(C4(O)C[N+](C)(C)CCO4)cc3)cc2)C1 (centres undefined) | inactive |  |
| NC(=O)Cn1cc(C(=O)c2ccccc2F)c2ccccc21 | inactive |  |
| COC(=O)C1=C(c2c(C)noc2C)C[C@@H]2CC[C@H]1N2C(=O)NCc1ccc2c(c1)OCO2 | inactive |  |
| Cc1nc2ccc(N3CCN(C)CC3)cc2nc1C | inactive |  |
| CCOCCc1c(O)[nH]c(=S)[nH]c1=O | inactive |  |

| Structure (SMILES) | Potency | activity change, negative = growth inhibition |
| --- | --- | --- |
| CCOc1ccc(-c2cc(C)[n+](CCN(CC)CC)c(-c3ccc(OCC)cc3)c2)cc1 | 0.184 µM (active) |  |
| CCOC(=O)c1c(N)n(CCN2CCOCC2)c2nc3ccccc3nc12 | inactive |  |
| CC(C)C(N)C(=O)OCCOCn1cnc2c(=O)[nH]c(N)nc21 (centres undefined) | 4.11 µM (active) |  |
| O=C(N/N=C/c1c(O)n(C2CC2)c(=S)[nH]c1=O)c1ccccc1 | inactive |  |
| Cc1ccc(Cn2c(C)c3cnn(CC(=O)N4CCC5(CC4)OCCO5)c(=O)c3c2C)cc1 | 14.6 µM (active) |  |
| Oc1cc2c(cc1CN1CCN(c3ccccc3)CC1)OCO2 | inactive |  |
| CC1C2Cn3c(nc4ccccc43)C1N(C)O2 (centres undefined) | inactive |  |
| CN1[C@@H]2CC[C@H]1CC(OC(=O)c1cc(Cl)cc(Cl)c1)C2 (some centres undefined) | 13.3 µM (active) and 11.9 µM (active) |  |
| CNC(=O)N(C)c1nnc(C(C)(C)C)s1 | inactive |  |
| O=c1[nH]c(=O)n(Cc2ccccc2)c(O)c1/C=N/Nc1c(F)c(F)c(F)c(F)c1F | inactive |  |
| CN(C)c1cccc(C(=O)Nc2nc3ccc(S(=O)(=O)NC(C)(C)C)cc3s2)c1 | 11.6 µM (active) |  |
| CCN(CC)CCOC(=O)c1cc2cc(COC)ccc2o1 | inactive |  |
| CCOP(=O)(OCC)C(Cc1ccccc1)N=C(c1ccccc1)c1ccccc1 (centres undefined) | 14.6 µM (active) |  |
| COc1ccc2c(c1)NP(=S)(c1ccccc1)N2 (centres undefined) | 16.4 µM (active) |  |
| CCOC(=O)CNC(=O)N1Cc2cc(N3CCCCC3)ccc2-n2nncc2C1 | inactive |  |
| Nc1ccc(Cc2ccc(N)c(Cl)c2)cc1Cl | inactive |  |
| CC(Cc1ccccc1)NC=O (centres undefined) | inactive |  |
| C=CCN1C(=O)NC(=O)/C(=C/c2ccc(OCC(=O)Nc3ccc(C)cc3)cc2)C1=O | inactive |  |
| c1cc2c(cc1[C@H]1OC[C@H]3[C@@H]1CO[C@@H]3c1ccc3c(c1)OCO3)OCO2 | inactive |  |
| O=C(CN1CCCCC1)Nc1ccc(Br)cc1C(=O)c1ccccc1Cl | inactive |  |
| CCCCC/C=C\C/C=C\C/C=C\C/C=C\CCCCCC(=O)NCCO |  | -2.9% [at 4.12 µM] (inactive) |
| CN(C(=O)CSc1nc2ccc(NC(=O)COc3ccccc3)cc2s1)c1ccccc1 | 11.6 µM (active) |  |
| C/C=C/CC1(CC)C(=O)NC(=S)NC1=O | inactive |  |
| COc1cc(-n2c(=S)[nH]c3ccc(C)cc3c2=O)c(Cl)cc1Cl | 18.4 µM (active) |  |

| Structure (SMILES) | Potency | activity change, negative = growth inhibition |
| --- | --- | --- |
| CCN1CCN(c2nc3c(c(=O)[nH]2)CCC3)CC1 | inactive |  |
| Cc1cccc2c(CCN)c[nH]c12 | inactive |  |
| Cc1ccc(C)c(NS(=O)(=O)c2ccc(OCC(=O)NCc3cccnc3)cc2)c1 | inactive |  |
| COc1ccc(CCn2c(O)c(C=NC3CC3)c(=O)[nH]c2=O)cc1OC | inactive |  |
| COC(=O)CN(CCCl)P1(=O)OCCCN1CCCl (centres undefined) | inactive |  |
| Cc1cccc(OP(=O)(Oc2cccc(C)c2)OC(c2ccccc2)C(F)(F)F)c1 (centres undefined) | 16.4 µM (active) |  |
| COC(=O)C1=C(c2cc3ccccc3s2)C[C@@H]2CC[C@H]1N2C(=O)NCCO | inactive |  |
| Nc1ccc(C(=O)N/N=C2/CN3CCC2CC3)cc1 | inactive |  |
| CCOP(=O)(OCC)C(NC(=O)NC)C(N)=O (centres undefined) | inactive |  |
| COc1ccc(N=Cc2c(O)n(C)c(=O)[nH]c2=O)cc1 | inactive |  |
| CCCCC(=O)N/N=C/c1c(O)n(CCC2=CCCCC2)c(=O)[nH]c1=O | 25.9 µM (active) |  |
| O=C(COc1ccccc1Cl)Nc1ccc2nc(SCC(=O)N3CCCC3)sc2c1 | 16.4 µM (active) |  |
| O=c1c2ccccc2nc(CBr)n1-c1ccc(Cl)cc1 | inactive |  |
| Cc1cc(C)c2c(c1)NP(=S)(c1ccccc1)N2 (centres undefined) | inactive |  |
| COc1cccc(-c2nc3ccc(N4CCN(C)CC4)cc3[nH]2)c1 | inactive |  |
| CC(=O)c1c(O)c(C)c(O)c(Cc2c(O)c3c(c(C(=O)/C=C\c4ccccc4)c2O)OC(C)(C)C=C3)c1O | 13.3 µM (active) |  |
| Nc1ccc([N+](=O)[O-])cc1 | inactive |  |
| CC(C)Nc1nc(Cl)nc(NC(C)C)n1 | inactive |  |
| COc1cccc(C(c2nnnn2-c2ccc3c(c2)OCCO3)N2CCC3(CC2)C(=O)NCN3c2ccccc2)c1OC (centres undefined) | 16.4 µM (active) |  |
| CC[C@H]1CN2CCc3cc(OC)c(OC)cc3[C@@H]2C[C@@H]1C[C@H]1NCCc2cc(OC)c(OC)cc21 | 150 nM (active) and 36.6 nM (active) |  |
| O=c1c2ccccc2nc(-c2ccc(Cl)cc2Cl)n1-c1ccncc1 | inactive |  |
| COc1c(O)ccc2c1-c1c3c(cc4c1C(C2)N(C)CC4)OCO3 (centres undefined) | inactive |  |
| Cc1ccc(-n2c(-c3ccc([N+](=O)[O-])cc3)nc3ccccc3c2=O)cc1 | 8.2 µM (active) |  |
| COC(=O)COc1cc(C)cc2oc(=O)c3c(c12)CCCC3 | inactive |  |

| Structure (SMILES) | Potency | activity change, negative = growth inhibition |
| --- | --- | --- |
| CN1CCN(/N=C/c2c[nH]c3ccccc23)CC1 | inactive |  |
| CCCC(C)n1[nH]c(=O)c2c1NC(=O)CSC2c1ccc(OC)c(OC)c1 (centres undefined) | inactive |  |
| Clc1ccc([C@@H]2C[C@H]3CC[C@@H]2N3)cn1 | inactive |  |
| NCC(O)c1ccc(O)cc1 (centres undefined) | inactive |  |
| O=S(=O)(O)C(F)(F)C(F)(F)C(F)(F)C(F)(F)F | inactive |  |
| O=C(NCC1=C(c2ccc3ccccc3c2)C[C@@H]2CC[C@H]1N2Cc1ccco1)c1cccs1 | 23.1 µM (active) |  |
| CC(C)CN1CCN(Cc2ccccc2C(F)(F)F)CC1CCO (centres undefined) | inactive |  |
| CC[C@]1(O)C(=O)OCc2c1cc1n(c2=O)Cc2cc3ccccc3nc2-1 | 0.0211 µM (active) |  |
| CC(=O)Nc1cc(-c2cccc(CO)c2)cn2c(-c3cccc(C(F)(F)F)c3)cnc12 | 18.4 µM (active) |  |
| Fc1cccc(F)c1CN1CCN(Cc2c(F)cccc2F)CC1 | inactive |  |
| CCN1CCN(Cc2cc(OC)c3c(c2)OCO3)CC1 | inactive |  |
| CN1C2CC3CC1C(O3)C2O (centres undefined) | inactive |  |
| O=C(Nc1cccc(F)c1)N1CC[C@@]2(CCCN(C(=O)Oc3ccccc3)C2)C1 | inactive |  |
| CCN1C(=O)C(=Cc2c(C)n(CC(=O)NCC3CCCO3)c3ccccc23)C(=O)N(CC)C1=S (centres undefined) | inactive |  |
| Cc1c(Oc2cc(NN3CCCCC3)c([N+](=O)[O-])cc2[N+](=O)[O-])cccc1[N+](=O)[O-] | inactive |  |
| Cn1c(O)c(C=Nc2ccc3c(c2)CCC3)c(=O)n(C)c1=O | inactive |  |
| CC1=CC(=Cc2sc3ccccc3[n+]2C)C=C(C)O1 | 0.0164 µM (active) |  |
| O=c1[nH]c(=S)n(C2CC2)c(O)c1/C=N/N1CCOCC1 | inactive |  |
| COC(=O)C1=C(c2ccccc2)C[C@@H]2CC[C@H]1N2C(=O)NCc1ccco1 | inactive |  |
| O=C(C1CCN(S(=O)(=O)c2ccc(Br)s2)CC1)N1CCN(c2ccccc2)CC1 | 20.6 µM (active) |  |
| C[C@]12CCCCC1=CC(=O)C1C2CC[C@@]2(C)C1C[C@@H](F)[C@@H]2O (some centres undefined) | 16.4 µM (active) |  |
| O=C(O)CCn1cc(C=C2C(=O)NC(=S)NC2=O)c(-c2cccc(Br)c2)n1 | inactive |  |
